The other results are listed elsewhere or left out. Active and inactive are the calls of the source.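 Rule for the calls, unless noted: active = over 150 percent of DMSO response; inconclusive = yeast strain measured with under 70 events; inactive = the rest.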
Assays:
[1] = yeast TOR reporter LAP4-GFP level changes – cell-based, second cherry pick, flow cytometry, confirmation (AID 2621;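 active = GFP signal as percent of the solvent control above about 150%, meaning raised reporter expression, limit read from the data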;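 note: ratio of well median GFP fluorescence to plate DMSO mean so 100% = DMSO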); details: S. cerevisiae LAP4-GFP strain, 3 h, at 10 µM, stronger effect = higher value
[2] = TOR pathway reporter MEP2-GFP, hit retest – S. cerevisiae, flow cytometry GFP, second cherry picks, confirmation (AID 2622;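 active = GFP signal above 150% of the solvent control wells, that is a rise of more than half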;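 note: median channel GFP fluorescence of all gated yeast cells per well; ratio of median GFP to plate DMSO average so 100% = DMSO level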); details: S. cerevisiae MEP2-GFP strain, 3 h, at 10 µM, stronger effect = higher value
[3] = retest of hits on RPL19A-GFP strain – cell-based, S. cerevisiae, flow cytometry, second cherry pick, confirmation (AID 2623;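 active = under 65% GFP response relative to DMSO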;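 note: median GFP channel fluorescence per well over the all cells gate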); details: 3 h, at 10 µM, stronger effect = lower value, 100% means same as DMSO wells
[4] = yeast TOR pathway CIT2-GFP reporter modulation – flow cytometry, second cherry pick, single plex, confirmation (AID 2624;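 active = GFP response vs DMSO above about 150%, limit read from the data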;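 note: median green fluorescence per well over all gated yeast cells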); details: S. cerevisiae CIT2-GFP strain, 3 h, at 10 µM, stronger effect = higher value, DMSO control wells read 100%
[5] = yeast AGP1-GFP fluorescence change, single-dose confirmation – cell-based, flow cytometry, S. cerevisiae, cherry pick set 2 (AID 2643);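 note: median GFP channel fluorescence over all cells without mother daughter split; sample median GFP divided by mean DMSO control so 100% equals DMSO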; details: S. cerevisiae AGP1-GFP strain, 3 h, at 10 µM, stronger effect = higher value
[6] = green-channel fluorescence artefact in S. cerevisiae – s288c strain, artefact control for yeast TOR pathway GFP screen, dose response (AID 2757;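 active = fluorescence span over the dose series, or activity score, above about 33, limit read from the data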;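 note: thousands of bead-calibrated equivalent soluble fluorophore molecules from median cell fluorescence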); details: 520 nm autofluorescence, flow cytometry, 3 h, at 33 µM, stronger effect = higher value, zero means same as solvent-only cells
[7] = reduced mouse 2C T cell binding to pMHC/ICAM-1 vesicles – MLPCN validation set, flow cytometry, LFA-1/ICAM-1 modulator project, pilot screen (AID 2523;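 active = response below a set limit, under 55% cells CD8-positive and vesicle-bound, and CD8 cells' 90th-percentile brightness under 279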;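 for vesicle binding response: mean PE anti-B7-1 fluorescence of CD8+ cells relative to row control; 100% = QL9-loaded vesicles with DMSO vehicle in the same plate row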); details: 2C mouse CD8+ T cells, at 7 µM, stronger effect = lower value; double positive events: measured here: CD8+/vesicle+ event percentage
[8] = molecular target: Integrin beta-1 (Homo sapiens) + Integrin alpha-4 (Homo sapiens) (UniProt P13612+P05556); test: alpha4beta1 integrin LIBS antibody binding reduction – U937 cells, HUTS-21 mAb, flow cytometry, validation set, VLA-4 allosteric modulator project, pilot screen (AID 2674;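 active = inhibition above 50%, about 3 SD of the validation set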;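 note: antibody binding induced by the VLA-4 ligand LDV present at three times its Kd; 0% = LDV ligand with antibody and no compound and 100% = antibody without LDV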); details: HUTS-21 LIBS mAb binding, at 6.7 µM, stronger effect = higher value, binding induced by LDV ligand
Integrin beta-1 (Homo sapiens) + Integrin alpha-4 (Homo sapiens), sequence (P05556 whole entry, looked up): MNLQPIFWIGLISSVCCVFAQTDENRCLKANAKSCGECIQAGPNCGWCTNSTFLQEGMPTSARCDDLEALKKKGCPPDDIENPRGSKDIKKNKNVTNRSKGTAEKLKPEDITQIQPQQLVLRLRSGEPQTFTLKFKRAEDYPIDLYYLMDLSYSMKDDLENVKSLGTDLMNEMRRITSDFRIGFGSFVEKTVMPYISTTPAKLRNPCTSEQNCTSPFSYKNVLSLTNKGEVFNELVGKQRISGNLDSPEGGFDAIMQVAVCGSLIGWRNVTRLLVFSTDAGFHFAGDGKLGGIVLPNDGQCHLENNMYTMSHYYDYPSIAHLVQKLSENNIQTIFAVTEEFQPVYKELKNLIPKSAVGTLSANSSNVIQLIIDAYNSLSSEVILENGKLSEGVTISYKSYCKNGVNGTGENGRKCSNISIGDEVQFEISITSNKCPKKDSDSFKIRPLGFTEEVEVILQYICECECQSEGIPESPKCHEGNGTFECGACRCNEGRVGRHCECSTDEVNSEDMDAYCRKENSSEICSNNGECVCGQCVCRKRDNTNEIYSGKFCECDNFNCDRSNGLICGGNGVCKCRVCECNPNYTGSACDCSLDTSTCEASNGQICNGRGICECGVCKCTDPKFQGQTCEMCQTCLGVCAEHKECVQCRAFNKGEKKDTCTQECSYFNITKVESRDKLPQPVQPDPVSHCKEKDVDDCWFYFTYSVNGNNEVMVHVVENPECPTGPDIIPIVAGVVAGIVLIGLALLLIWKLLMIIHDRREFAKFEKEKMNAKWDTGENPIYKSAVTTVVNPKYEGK
Integrin beta-1 (Homo sapiens) + Integrin alpha-4 (Homo sapiens), sequence (P13612 whole entry, looked up): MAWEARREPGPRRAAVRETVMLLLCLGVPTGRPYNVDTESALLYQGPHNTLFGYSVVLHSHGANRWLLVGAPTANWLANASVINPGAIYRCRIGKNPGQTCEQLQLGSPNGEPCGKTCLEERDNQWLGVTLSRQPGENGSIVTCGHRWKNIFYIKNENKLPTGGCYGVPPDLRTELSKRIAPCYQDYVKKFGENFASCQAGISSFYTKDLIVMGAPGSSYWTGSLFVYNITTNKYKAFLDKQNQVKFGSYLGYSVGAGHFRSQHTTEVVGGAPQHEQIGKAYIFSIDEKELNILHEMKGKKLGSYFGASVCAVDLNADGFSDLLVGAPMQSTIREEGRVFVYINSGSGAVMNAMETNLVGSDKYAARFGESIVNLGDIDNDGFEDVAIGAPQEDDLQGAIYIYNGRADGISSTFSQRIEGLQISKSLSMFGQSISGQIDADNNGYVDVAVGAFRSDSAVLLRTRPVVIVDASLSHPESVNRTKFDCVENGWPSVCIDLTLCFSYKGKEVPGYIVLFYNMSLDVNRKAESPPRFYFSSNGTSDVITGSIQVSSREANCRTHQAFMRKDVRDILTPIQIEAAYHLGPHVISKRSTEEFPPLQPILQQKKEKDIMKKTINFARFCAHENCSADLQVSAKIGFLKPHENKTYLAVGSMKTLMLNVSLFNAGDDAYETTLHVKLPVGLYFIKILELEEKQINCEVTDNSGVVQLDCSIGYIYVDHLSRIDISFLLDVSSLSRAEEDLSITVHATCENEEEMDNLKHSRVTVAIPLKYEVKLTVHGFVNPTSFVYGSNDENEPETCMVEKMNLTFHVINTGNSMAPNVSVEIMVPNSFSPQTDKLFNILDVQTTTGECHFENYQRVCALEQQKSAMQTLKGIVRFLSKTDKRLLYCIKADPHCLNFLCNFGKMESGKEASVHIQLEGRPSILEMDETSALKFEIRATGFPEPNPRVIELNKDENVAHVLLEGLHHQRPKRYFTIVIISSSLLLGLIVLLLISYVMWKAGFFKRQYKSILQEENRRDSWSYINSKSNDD

[9] = molecular target: Beta-adrenergic receptor kinase 1 (Homo sapiens) (UniProt P25098); test: GRK2 binders displacing RNA aptamer, biochemical, validation, human GRK2, bead flow cytometry (AID 488806;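 active = aptamer binding inhibition above 30%, about 3 SD of noise from non-fluorescent compounds; inactive = inhibition at or below 30%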); details: bead-bound GRK2, FAM-aptamer displacement, at 10 µM, stronger effect = higher value
Beta-adrenergic receptor kinase 1 (Homo sapiens), sequence (P25098 whole entry, looked up): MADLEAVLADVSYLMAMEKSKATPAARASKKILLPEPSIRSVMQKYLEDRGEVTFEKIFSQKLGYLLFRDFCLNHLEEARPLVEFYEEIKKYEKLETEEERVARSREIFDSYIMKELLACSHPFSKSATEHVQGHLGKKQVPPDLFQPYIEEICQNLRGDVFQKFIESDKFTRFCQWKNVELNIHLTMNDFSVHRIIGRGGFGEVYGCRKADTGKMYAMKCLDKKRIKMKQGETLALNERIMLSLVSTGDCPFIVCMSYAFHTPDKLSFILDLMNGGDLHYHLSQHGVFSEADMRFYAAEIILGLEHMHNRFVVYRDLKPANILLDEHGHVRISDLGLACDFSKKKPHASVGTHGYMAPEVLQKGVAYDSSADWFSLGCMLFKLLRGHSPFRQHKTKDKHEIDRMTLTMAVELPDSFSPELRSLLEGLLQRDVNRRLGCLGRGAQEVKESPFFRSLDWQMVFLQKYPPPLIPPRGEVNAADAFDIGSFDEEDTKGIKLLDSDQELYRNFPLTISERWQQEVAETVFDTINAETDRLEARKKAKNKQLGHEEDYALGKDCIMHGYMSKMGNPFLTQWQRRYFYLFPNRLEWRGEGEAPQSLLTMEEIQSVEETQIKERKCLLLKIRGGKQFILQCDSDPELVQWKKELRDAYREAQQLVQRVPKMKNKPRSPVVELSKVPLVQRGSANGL

[10] = molecular target: Beta-2 adrenergic receptor (Homo sapiens) (UniProt P07550); test: agonist-induced loss of surface beta2AR – cell-based, FAP fluorogen, flow cytometry, validation set, pilot screen (AID 504459;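 active = percent response above 42, roughly 3 SD of non-fluorescent test compounds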;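 note: agonist-driven loss of surface beta2AR via internalization measured by FAP dye flow cytometry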); details: Am2.2-beta2AR cells, at 10 µM, stronger effect = higher value
Beta-2 adrenergic receptor (Homo sapiens), sequence (P07550 whole entry, looked up): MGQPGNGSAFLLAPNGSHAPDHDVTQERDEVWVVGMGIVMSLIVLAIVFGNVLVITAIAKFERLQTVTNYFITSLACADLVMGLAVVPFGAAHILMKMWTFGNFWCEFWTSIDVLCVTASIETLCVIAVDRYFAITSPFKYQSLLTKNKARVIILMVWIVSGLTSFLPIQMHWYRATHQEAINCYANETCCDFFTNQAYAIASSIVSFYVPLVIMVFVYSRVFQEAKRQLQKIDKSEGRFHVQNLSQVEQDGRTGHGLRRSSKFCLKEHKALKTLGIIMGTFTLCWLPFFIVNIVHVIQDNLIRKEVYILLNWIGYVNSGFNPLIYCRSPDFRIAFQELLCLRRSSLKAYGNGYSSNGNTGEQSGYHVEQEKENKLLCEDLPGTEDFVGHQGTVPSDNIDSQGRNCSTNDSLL

[11] = molecular target: AP-2 complex subunit beta (Homo sapiens) (UniProt P63010); test: beta-arrestin/AP2 interaction blockers – biochemical, validation set, GST-AP2 beads, flow cytometry, pilot screen (AID 504541;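 active = inhibition above 54%, about 3 SD of non-fluorescent compounds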;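 note: AP2 carries R879A mutation and is captured from E. coli lysate; bead-bound FITC arrestin peptide fluorescence measuring arrestin peptide binding to AP2; 0% = DMSO wells and 100% = excess unlabeled arrestin peptide control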); details: FITC arrestin peptide, at 10 µM, stronger effect = higher value, AP2 beta2 appendage fragment, R879A mutant
AP-2 complex subunit beta (Homo sapiens), sequence (P63010 whole entry, looked up, the tested form may be a part, one chain of several): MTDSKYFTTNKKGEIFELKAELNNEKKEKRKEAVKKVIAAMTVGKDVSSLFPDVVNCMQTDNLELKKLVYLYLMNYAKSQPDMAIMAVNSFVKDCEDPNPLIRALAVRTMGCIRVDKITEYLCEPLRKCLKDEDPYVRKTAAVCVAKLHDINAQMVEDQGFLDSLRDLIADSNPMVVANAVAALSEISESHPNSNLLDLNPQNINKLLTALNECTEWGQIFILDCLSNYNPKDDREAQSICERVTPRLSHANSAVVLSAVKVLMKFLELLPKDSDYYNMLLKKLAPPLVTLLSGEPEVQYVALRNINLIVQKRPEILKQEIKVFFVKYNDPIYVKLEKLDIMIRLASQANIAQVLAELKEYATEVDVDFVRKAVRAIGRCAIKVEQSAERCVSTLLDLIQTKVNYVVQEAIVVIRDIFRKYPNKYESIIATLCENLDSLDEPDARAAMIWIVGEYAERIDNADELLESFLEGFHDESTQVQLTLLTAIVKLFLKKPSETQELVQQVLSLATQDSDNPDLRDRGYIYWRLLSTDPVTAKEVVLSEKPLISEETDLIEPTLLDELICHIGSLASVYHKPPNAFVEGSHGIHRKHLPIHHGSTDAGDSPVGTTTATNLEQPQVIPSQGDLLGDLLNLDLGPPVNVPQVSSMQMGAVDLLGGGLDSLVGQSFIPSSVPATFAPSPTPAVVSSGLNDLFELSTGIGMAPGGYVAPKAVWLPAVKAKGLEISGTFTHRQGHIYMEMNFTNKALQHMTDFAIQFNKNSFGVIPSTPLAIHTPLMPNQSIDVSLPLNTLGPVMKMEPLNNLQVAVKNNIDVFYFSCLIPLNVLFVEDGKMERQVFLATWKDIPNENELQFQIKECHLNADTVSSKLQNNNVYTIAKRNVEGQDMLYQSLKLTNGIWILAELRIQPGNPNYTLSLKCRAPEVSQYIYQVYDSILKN

[12] = cytosolic pH regulators acting via V-ATPase – S. cerevisiae, pHLuorin, HTS validation (AID 504600; in the data active = response above about 15%;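 note: plate controls were DMSO for no effect and reference compound for full effect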); details: V-ATPase proton transport, at 10 µM, stronger effect = higher value
[13] = tested on: anti-desmoglein-3 scFv antibody binding to human DSG3; test: blockers of pathogenic pemphigus antibody–desmoglein-3 binding – biochemical, validation compound set, bead-based, flow cytometry, pilot screen (AID 588368;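 active = binding below the plate cutoff, the plate median minus 3 SD, with a reading above zero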;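 note: signal is the median channel fluorescence of bead-bound GFP antibody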); details: Protein G beads, DSG3-Fc, scFv-GFP binding, at 10 µM, stronger effect = lower value
[14] = Nile Red efflux blockade in pump-expressing yeast – validation compound set, multiplex, phenotypic, pilot screen (AID 588506;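 active = efflux inhibition above 0.42, the validation set average plus 4 SD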;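 note: Nile Red retained in cells so higher fluorescence means more efflux inhibition; 0 = negative control wells and 1 = enniatin B 25 µM full block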); details: S. cerevisiae pump-expressing triplex, Nile Red efflux flow cytometry; at 10 µM; stronger effect = higher value; the pumps come from Candida albicans
[15] = molecular target: ATP-binding cassette sub-family B member 6 (Homo sapiens) (UniProt Q9NP58); test: blockers of ABCB6-driven porphyrin uptake – K562-ABCB6 cells, flow cytometry, validation set, pilot screen (AID 588550;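 active = inhibition above the screen-wide mean plus 3 SD, about 51%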;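 note: 0% = DMSO wells and 100% = benzethonium chloride 70 µM positive control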); details: K562-ABCB6 porphyrin accumulation, 1 h, at 10 µM, stronger effect = higher value
ATP-binding cassette sub-family B member 6 (Homo sapiens), sequence (Q9NP58 whole entry, looked up): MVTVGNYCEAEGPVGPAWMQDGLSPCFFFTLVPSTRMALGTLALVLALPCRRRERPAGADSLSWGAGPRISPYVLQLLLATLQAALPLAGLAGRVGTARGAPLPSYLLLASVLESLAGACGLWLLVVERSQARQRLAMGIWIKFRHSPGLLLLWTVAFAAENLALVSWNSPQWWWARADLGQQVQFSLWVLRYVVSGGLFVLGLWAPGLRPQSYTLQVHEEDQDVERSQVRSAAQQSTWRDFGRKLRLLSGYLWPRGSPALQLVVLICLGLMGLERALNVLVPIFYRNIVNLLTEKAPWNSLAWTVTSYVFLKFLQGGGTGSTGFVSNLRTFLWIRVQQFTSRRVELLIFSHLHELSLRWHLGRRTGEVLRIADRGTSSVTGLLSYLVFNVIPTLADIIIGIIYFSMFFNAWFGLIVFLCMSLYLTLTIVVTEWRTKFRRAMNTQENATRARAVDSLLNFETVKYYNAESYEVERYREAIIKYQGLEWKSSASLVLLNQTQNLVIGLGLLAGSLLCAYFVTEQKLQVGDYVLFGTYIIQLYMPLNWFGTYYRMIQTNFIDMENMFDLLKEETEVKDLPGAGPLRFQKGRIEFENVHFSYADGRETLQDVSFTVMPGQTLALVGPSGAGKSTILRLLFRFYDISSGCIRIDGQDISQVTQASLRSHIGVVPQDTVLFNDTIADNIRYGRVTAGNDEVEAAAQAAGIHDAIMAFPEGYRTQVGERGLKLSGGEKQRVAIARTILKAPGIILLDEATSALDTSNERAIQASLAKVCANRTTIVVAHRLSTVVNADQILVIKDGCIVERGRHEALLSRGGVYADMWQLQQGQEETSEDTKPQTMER

[16] = AML differentiation inducers, ER-HoxA9 marrow cells – cell-based, GFP/MAC1 double positive, flow cytometry, validation set, primary screen (AID 588685;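 active = differentiation response of at least 50%, scaled between solvent and reference control, from cells with both markers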;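 note: compound exposure lasts four days before antibody staining and flow analysis; 0% = DMSO wells and 100% = 5 µM fulvestrant positive control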); details: stronger effect = higher value, normalized: vehicle 0, fulvestrant 100
[17] = calorie-restriction mimetic ROS inhibitors, yeast – validation compound set, pilot screen (AID 2706;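 active = superoxide response below 65% of plate, a cut near 3 SD across the whole screen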;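 note: yeast exposed to compound for one week at 30 degrees C before staining; 100% = mean of all compound wells on the same plate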); details: S. cerevisiae aging, superoxide DHE fluorescence; at 10 µM, stronger effect = lower value

COc1ccc(-c2nc(CS(=O)(=O)CC(=O)NCc3cccc(Br)c3)c(C)o2)cc1
inactive: GFP response vs DMSO [1] 109% | GFP response vs DMSO [2] 119% | GFP response vs DMSO [3] 101% | GFP response vs DMSO [4] 113% | percent response vs DMSO [5] 99.3%

COc1ccc(C2(C)ON(c3ccccc3C(F)(F)F)C2=O)cc1 (stereo unspecified)
inactive: GFP response vs DMSO [1] 113% | GFP response vs DMSO [2] 103% | GFP response vs DMSO [3] 100% | GFP response vs DMSO [4] 100% | percent response vs DMSO [5] 101% | fluorescence change (kMESF span) [6] 0.5

O=C(Nc1nnc(-c2ccc(Cl)cc2)o1)c1ccccc1Br
inactive: GFP response vs DMSO [2] 120% | GFP response vs DMSO [3] 99.6% | GFP response vs DMSO [4] 133% | percent response vs DMSO [5] 95.3% | fluorescence change (kMESF span) [6] 0.5
active: GFP response vs DMSO [1] 174%

O=C(NC(=S)NC1CCS(=O)(=O)C1)c1cccc([N+](=O)[O-])c1 (stereo unspecified)
inactive: GFP response vs DMSO [1] 101% | GFP response vs DMSO [2] 105% | GFP response vs DMSO [3] 101% | GFP response vs DMSO [4] 105% | percent response vs DMSO [5] 106%

Clc1cccc(CN2COc3c(cc(Cl)c4cccnc34)C2)c1
inactive: GFP response vs DMSO [1] 127% | GFP response vs DMSO [2] 130% | GFP response vs DMSO [3] 101% | GFP response vs DMSO [4] 95% | percent response vs DMSO [5] 95.3% | fluorescence change (kMESF span) [6] 1.92

O=C(NCCN1CCOCC1)c1ccc(Cl)cc1
64.3%: double positive events [7]
inactive: vesicle binding response [7] 168% | inhibition [8] -16% | aptamer binding inhibition [9] -1% | response [10] 15.8% | inhibition [11] 23.5% | response [12] -22.3% | binding (% of control) [13] 105% | inhibition [15] 14% | differentiation response [16] 15.9%
active: efflux inhibition (fraction of control) [14] 1.05

COc1ccc(C)cc1NC(=O)CSc1nc(SC)ns1
inactive: GFP response vs DMSO [1] 97.2% | GFP response vs DMSO [2] 97.8% | GFP response vs DMSO [3] 100% | GFP response vs DMSO [4] 102% | percent response vs DMSO [5] 100%

CCc1nnc(SCc2cccc(F)c2)nc1CC
inactive: GFP response vs DMSO [1] 104% | GFP response vs DMSO [2] 96.1% | GFP response vs DMSO [3] 95.5% | GFP response vs DMSO [4] 89% | percent response vs DMSO [5] 97.8%

COc1ccc(S(=O)(=O)N2CCN(C(=O)COc3ccc4c(C)cc(=O)oc4c3)CC2)cc1
inactive: inhibition [8] 3.67% | superoxide response (% of plate) [17] 96.9% | aptamer binding inhibition [9] -1% | response [10] 11.5% | inhibition [11] -2.78% | response [12] 0.22% | binding (% of control) [13] 103% | efflux inhibition (fraction of control) [14] 0.3 | inhibition [15] -3% | differentiation response [16] 4%
90%: double positive events [7]

CCOC(=O)c1cnc(SCC(=O)NCc2ccco2)nc1N
inactive: GFP response vs DMSO [1] 99.2% | GFP response vs DMSO [2] 97.8% | GFP response vs DMSO [3] 96.8% | GFP response vs DMSO [4] 111% | percent response vs DMSO [5] 95.9%

COc1cccc(/C=N/Nc2ncc(C(F)(F)F)cc2Cl)c1O
inactive: GFP response vs DMSO [2] 143% | GFP response vs DMSO [3] 102% | GFP response vs DMSO [4] 132% | percent response vs DMSO [5] 86.2% | fluorescence change (kMESF span) [6] 1.52
active: GFP response vs DMSO [1] 200%

COc1ccc2nc(N3CCN(C(=O)c4ccc([N+](=O)[O-])o4)CC3)sc2c1
inactive: GFP response vs DMSO [3] 87% | percent response vs DMSO [5] 87.3%
active: GFP response vs DMSO [1] 252% | GFP response vs DMSO [2] 255% | GFP response vs DMSO [4] 243%

COc1ccc2cc(-c3nc4ccccc4n3C)c(=O)oc2c1
65.4%: double positive events [7]
inactive: vesicle binding response [7] 147% | inhibition [8] -9.79% | aptamer binding inhibition [9] 1% | response [10] -16.5% | response [12] -29.1% | binding (% of control) [13] 95.5% | efflux inhibition (fraction of control) [14] -0.2 | inhibition [15] 7% | differentiation response [16] 17.8%

CS(=O)(=O)Oc1ccc2c(c1)O/C(=C\C=C\c1ccccc1)C2=O
64.8%: double positive events [7]
inactive: vesicle binding response [7] 247% | inhibition [8] -40.9% | aptamer binding inhibition [9] 4% | response [10] 26.6% | inhibition [11] 27.4% | response [12] -12.2% | binding (% of control) [13] 88.2% | efflux inhibition (fraction of control) [14] -0.14 | inhibition [15] -22% | differentiation response [16] 30.5%

C#CCOCCOCCOCCNc1nc(N2CCN(C(=O)CCCCCCCCCCNC(=O)[C@H](CCCCN)n3cc(C)nn3)CC2)nc(N2CCN(C(=O)CCCCCCCCCCNC(=O)[C@H](CO)n3cc(CCCSC)nn3)CC2)n1
inactive: GFP response vs DMSO [1] 109% | GFP response vs DMSO [2] 119% | GFP response vs DMSO [3] 97.6% | GFP response vs DMSO [4] 110% | percent response vs DMSO [5] 104%

CC1=C/C(=N\OS(=O)(=O)c2ccccc2)C=CC1=O
inactive: GFP response vs DMSO [1] 126% | GFP response vs DMSO [2] 145% | GFP response vs DMSO [3] 103% | GFP response vs DMSO [4] 109% | percent response vs DMSO [5] 101%

CC(Oc1ccc2ccccc2c1)C(=O)NNC(=S)NC(=O)c1ccco1 (stereo unspecified)
active: GFP response vs DMSO [1] 312% | GFP response vs DMSO [2] 175% | GFP response vs DMSO [4] 187%
inactive: GFP response vs DMSO [3] 101% | percent response vs DMSO [5] 112% | fluorescence change (kMESF span) [6] 2.02

CCN1/C(=C/c2ccc3ccc(C)cc3[n+]2CC)Sc2ccccc21
inactive: GFP response vs DMSO [3] 136%
active: GFP response vs DMSO [1] 392% | GFP response vs DMSO [2] 1240% | GFP response vs DMSO [4] 1630% | percent response vs DMSO [5] 203%

CC(C)NC[C@@H](O)c1ccc(O)c(O)c1
58%: double positive events [7]
inactive: vesicle binding response [7] 125% | inhibition [8] -27.9% | superoxide response (% of plate) [17] 97.4% | inhibition [11] 0.64% | response [12] 11.9% | binding (% of control) [13] 97.3% | efflux inhibition (fraction of control) [14] 0 | inhibition [15] 2% | differentiation response [16] -7.5%

CCOc1ccccc1C(=O)NCCC(=O)O
inactive: vesicle binding response [7] 64.9% | inhibition [8] -17.1% | aptamer binding inhibition [9] 1% | response [10] 12.6% | inhibition [11] 19.4% | response [12] 1.48% | binding (% of control) [13] 105% | inhibition [15] 13% | differentiation response [16] 16.9%
active: efflux inhibition (fraction of control) [14] 0.92
60.3%: double positive events [7]

Oc1ccc(Cl)cc1Cc1cc(Cl)ccc1O
63.4%: double positive events [7]
inactive: vesicle binding response [7] 194% | superoxide response (% of plate) [17] 110% | aptamer binding inhibition [9] 3% | response [10] 17.5% | inhibition [11] 24.9% | response [12] 0.73% | binding (% of control) [13] 108% | efflux inhibition (fraction of control) [14] -0.04 | inhibition [15] 11% | differentiation response [16] 4.2%

CCCn1nc(C(=O)NNC(=O)CCOc2ccccc2OCC)c2ccccc2c1=O
inactive: GFP response vs DMSO [1] 102% | GFP response vs DMSO [2] 97.8% | GFP response vs DMSO [3] 102% | GFP response vs DMSO [4] 121% | percent response vs DMSO [5] 99%

COC(=O)c1cc(-c2ccc(OC)c(OC)c2)on1
active: efflux inhibition (fraction of control) [14] 0.61
inactive: vesicle binding response [7] 155% | inhibition [8] -0.45% | aptamer binding inhibition [9] -1% | response [10] 17.4% | inhibition [11] 35.3% | response [12] -27.6% | binding (% of control) [13] 107% | inhibition [15] 0% | differentiation response [16] 31.5%
64.8%: double positive events [7]

Cc1ccc(S/C(=N\S(=O)(=O)c2ccc(Cl)cc2)c2ccccc2)cc1
inactive: GFP response vs DMSO [1] 101% | GFP response vs DMSO [2] 105% | GFP response vs DMSO [3] 98% | GFP response vs DMSO [4] 107% | percent response vs DMSO [5] 99.1%
